This is an account of results in PubChem BioAssay (NCATS).

Unmarked numbers belong to inactive results. Records with an inconclusive call do not appear. The source made the active and inactive calls. Unless noted, calls follow the shape of the dose curve; as a rule, active = well fitted curve in the direction sought with a large enough effect; inconclusive = small, poorly fitted or top-dose-only effect, or another doubt; inactive = no such curve, though single readings can be large; an effect the other way counts as inactive or inconclusive. A value given as a limit tells only on which side of the number the result lay.

The target in experiment [1] is Rap guanine nucleotide exchange factor 3 (Homo sapiens) (UniProt O95398). Nature of the experiment: Confirmatory qHTS for antagonist of cAMP-regulated guanine nucleotide exchange factor 3 (EPAC1) (AID 1645880). Also: nearly all actives have a fitted effect of over 55% in size. Also: potency is read from the fitted curve at half-maximal effect.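 As to activity, negative = inhibition: plate controls were DMSO only for no effect and full effect of the ATA control for full effect.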 The settings on record: EPAC1 Rap1B-BODIPY-GDP exchange, fluorescence; activity, negative = inhibition: at 115 µM (top of the series). The procedure, abridged: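 Nucleotide exchange uses 100 nM EPAC1, 250 nM RAP1B-BODIPY-GDP and 50 uM GDP, with compounds in a concentration-titration series. After 5 min at room temperature, fluorescence (480 nm ex/540 nm em) is read every 5 min for 30 min. Data are normalized to control ATA and DMSO.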
Background: qHTS replaces the single test concentration by a dilution series.

Experiment [2] has the same target. Description: Confirmatory qHTS for agonist of cAMP-regulated guanine nucleotide exchange factor 3 (EPAC1) (AID 1645881). Also: nearly all actives have a fitted effect of over 75% in size. Also: potency is read from the fitted curve at half-maximal effect.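 As to activation: EPAC1 catalysed release of BODIPY-GDP from Rap1B seen as fluorescence loss; 100% = effect of cAMP agonist control.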
Experiment [3] concerns the target Rap guanine nucleotide exchange factor 4 (Homo sapiens) (UniProt Q8WZA2). Nature of the experiment: Confirmatory qHTS for agonist of cAMP-regulated guanine nucleotide exchange factor 4 (EPAC2) (AID 1645884).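 Also: nucleotide exchange releases bodipy-GDP from Rap1 and this lowers its fluorescence; nearly all actives have a fitted effect of over 65% in size.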 Also: potency is read from the fitted curve at half-maximal effect. As to activation: % is scaled to controls: 0 for no effect and ±100 for the full control effect.
In experiment [4] the target is Rap guanine nucleotide exchange factor 3 (Homo sapiens) (UniProt O95398). Nature of the experiment: Counterscreen qHTS for antagonist of cAMP-regulated guanine nucleotide exchange factor 3 (EPAC1) (AID 1645888).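 Also: fluorescence loss as bound BODIPY-GDP is released from Rap1B; % of control where 0% means no effect.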 The method in brief: (§1)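 Rap1B-BODIPY-GDP 250 nM + GDP 50 uM; cpds 7-pt, final 9.74 nM–152 uM (activator mode) or from 7.32 nM upwards (inhibitor mode); RT; FI 480/540 nm at 5 and 30 min, then ± cAMP, reread.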

Experiment [5] shares this target. Nature of the experiment: Counterscreen qHTS for agonist of cAMP-regulated guanine nucleotide exchange factor 3 (EPAC1) (AID 1645889). Also: nearly all actives have a fitted effect of over 40% in size. Also: potency is read from the fitted curve at half-maximal effect. As to activation: % of control where 0% means no effect. The method in brief:
as §1
(In general: Counterscreens check selectivity or assay interference.)

The nature of experiment [6]: Stat Signaling Pathway (AID 446; active = well fitted curve in either direction with a large enough effect, not every such curve was filed as active;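 also: ME-180 cervical cancer cells given 40 pM IL-6 alongside compound; SIE-controlled beta-lactamase reporter measured as 460/530 nm FRET emission ratio; % is scaled to controls: 0 for no effect and ±100 for the full control effect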). The method in brief:
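ME-180 SIE-bla cells; overnight plating; cpd + IL-6 40 pM, 5 h, 37 C; LiveBLAzer 2.5 h RT; 460/530 nm emission ratio. Normalized to 300 pM IL-6 and 125 nM JAK inhibitor controls.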

Experiment [7] concerns the target Glucocorticoid receptor (Homo sapiens) (UniProt P04150). Nature of the experiment: GR-GFP Redistribution (AID 450;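 active = compounds whose dose series gives a full or clear partial fitted curve of increased nuclear translocation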; also: potency is read from the fitted curve at half-maximal effect). Particulars: U2OS GR-GFP nuclear translocation, laser cytometry, 2 h.

Rap guanine nucleotide exchange factor 3 (Homo sapiens), sequence (O95398 whole entry, looked up): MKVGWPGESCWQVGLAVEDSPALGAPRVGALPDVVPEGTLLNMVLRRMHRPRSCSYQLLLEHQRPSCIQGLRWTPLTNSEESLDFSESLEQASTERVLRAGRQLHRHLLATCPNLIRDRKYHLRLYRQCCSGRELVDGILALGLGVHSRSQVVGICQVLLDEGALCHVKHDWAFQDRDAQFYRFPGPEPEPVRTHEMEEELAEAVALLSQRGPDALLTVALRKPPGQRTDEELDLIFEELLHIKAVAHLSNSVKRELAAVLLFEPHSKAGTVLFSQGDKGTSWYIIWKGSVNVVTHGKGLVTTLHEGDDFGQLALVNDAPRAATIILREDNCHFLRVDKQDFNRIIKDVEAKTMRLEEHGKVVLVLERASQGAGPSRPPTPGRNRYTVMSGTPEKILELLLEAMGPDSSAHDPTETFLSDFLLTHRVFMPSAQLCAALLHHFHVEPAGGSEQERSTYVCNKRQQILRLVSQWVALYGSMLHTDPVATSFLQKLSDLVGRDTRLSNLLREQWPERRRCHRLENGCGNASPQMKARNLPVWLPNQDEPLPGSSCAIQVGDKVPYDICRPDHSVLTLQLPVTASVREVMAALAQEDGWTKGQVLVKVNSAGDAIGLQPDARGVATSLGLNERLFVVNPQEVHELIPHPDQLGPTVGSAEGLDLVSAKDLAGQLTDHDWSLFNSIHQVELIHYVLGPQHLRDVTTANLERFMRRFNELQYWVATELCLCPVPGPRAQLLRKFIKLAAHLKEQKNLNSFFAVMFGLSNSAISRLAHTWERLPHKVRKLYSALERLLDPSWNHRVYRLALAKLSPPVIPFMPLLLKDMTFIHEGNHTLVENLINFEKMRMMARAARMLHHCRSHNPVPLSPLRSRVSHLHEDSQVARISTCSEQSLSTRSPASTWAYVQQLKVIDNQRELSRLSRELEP
Rap guanine nucleotide exchange factor 4 (Homo sapiens), sequence (Q8WZA2 whole entry, looked up): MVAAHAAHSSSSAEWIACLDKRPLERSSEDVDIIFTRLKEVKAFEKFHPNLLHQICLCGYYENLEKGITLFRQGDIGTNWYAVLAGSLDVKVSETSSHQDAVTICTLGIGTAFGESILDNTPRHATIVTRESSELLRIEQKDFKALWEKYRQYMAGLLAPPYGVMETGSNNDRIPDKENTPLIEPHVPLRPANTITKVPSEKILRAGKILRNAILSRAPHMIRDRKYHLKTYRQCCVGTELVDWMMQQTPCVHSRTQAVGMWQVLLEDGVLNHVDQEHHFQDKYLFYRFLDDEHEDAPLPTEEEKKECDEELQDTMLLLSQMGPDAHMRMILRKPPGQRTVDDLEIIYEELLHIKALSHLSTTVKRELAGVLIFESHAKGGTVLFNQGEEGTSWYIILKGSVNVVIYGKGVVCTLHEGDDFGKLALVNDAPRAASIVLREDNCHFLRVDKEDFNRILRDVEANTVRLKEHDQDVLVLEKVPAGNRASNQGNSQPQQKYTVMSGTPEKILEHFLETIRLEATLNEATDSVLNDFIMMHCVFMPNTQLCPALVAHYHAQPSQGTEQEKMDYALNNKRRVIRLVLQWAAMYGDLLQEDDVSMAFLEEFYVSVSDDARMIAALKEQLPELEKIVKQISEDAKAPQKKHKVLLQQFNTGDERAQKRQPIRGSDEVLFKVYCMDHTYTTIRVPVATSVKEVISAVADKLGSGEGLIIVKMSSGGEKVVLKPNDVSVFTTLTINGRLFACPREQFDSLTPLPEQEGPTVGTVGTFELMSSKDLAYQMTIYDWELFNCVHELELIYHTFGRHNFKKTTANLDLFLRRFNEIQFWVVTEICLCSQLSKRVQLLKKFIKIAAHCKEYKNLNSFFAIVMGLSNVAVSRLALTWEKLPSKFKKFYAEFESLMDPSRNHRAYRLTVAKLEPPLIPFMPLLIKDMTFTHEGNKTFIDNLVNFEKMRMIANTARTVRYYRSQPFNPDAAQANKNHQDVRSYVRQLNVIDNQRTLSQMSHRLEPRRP
Glucocorticoid receptor (Homo sapiens), sequence (P04150 whole entry, looked up): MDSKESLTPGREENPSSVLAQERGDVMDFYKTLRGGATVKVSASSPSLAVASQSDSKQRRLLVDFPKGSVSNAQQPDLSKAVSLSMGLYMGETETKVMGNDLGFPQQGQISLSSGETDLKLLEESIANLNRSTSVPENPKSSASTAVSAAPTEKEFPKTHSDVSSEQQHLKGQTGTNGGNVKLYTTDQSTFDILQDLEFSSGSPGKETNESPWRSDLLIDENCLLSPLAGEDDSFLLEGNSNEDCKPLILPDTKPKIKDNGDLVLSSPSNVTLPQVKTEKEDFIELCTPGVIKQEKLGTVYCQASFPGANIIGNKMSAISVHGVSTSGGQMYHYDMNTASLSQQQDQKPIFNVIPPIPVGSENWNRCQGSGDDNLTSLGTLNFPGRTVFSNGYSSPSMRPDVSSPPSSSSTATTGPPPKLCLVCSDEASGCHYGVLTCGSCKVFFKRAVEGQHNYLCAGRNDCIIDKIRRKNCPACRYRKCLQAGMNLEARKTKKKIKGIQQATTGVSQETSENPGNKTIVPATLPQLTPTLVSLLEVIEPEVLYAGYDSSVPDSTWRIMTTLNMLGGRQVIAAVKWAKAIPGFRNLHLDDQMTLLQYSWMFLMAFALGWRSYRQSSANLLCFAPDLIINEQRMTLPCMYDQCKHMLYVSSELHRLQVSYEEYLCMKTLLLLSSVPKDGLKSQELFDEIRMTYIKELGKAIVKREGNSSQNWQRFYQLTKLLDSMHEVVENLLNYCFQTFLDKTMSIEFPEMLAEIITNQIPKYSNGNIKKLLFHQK

As for `O=C(O)c1ccccc1NS(=O)(=O)c1ccc(N/N=C/c2cccc(O)c2O)c([N+](=O)[O-])c1`, in experiment [1], the Potency is 9.53 µM (active). The Potency entry in experiment [2], in experiment [3], in experiment [4] and in experiment [5] was “inactive” each time.
On to `COc1ccc([C@H]2CC(=O)C=C(c3cc(OC)ccc3OC)C2)cc1`, for which the Potency entry in experiment [1], in experiment [2], in experiment [3], in experiment [4] and in experiment [5] was “inactive” in each case.
Take `Cc1ccc(NC(=O)COC(=O)c2ccccc2-c2nc3ccccc3s2)c(C)c1`: the Potency entry in experiment [1], in experiment [2], in experiment [3], in experiment [4] and in experiment [5] was “inactive” in each case.
In the case of `O=C(O)c1ccccc1N=N/C(=N/Nc1cc(S(=O)(=O)O)ccc1O)c1ccccc1`, the Potency in experiment [1] is 44.7 µM (active). The Potency result in experiment [2] is “inactive”. The activation is -5.11% [at 17.1 µM, percent relative to cAMP agonist control] in experiment [3] and -1.6% [at 30.8 µM] in experiment [5]. The activity change, negative = inhibition in experiment [4] is -3.19% [at 30.8 µM].
Consider `O=C(c1ccc(-c2ccccc2Cl)o1)N1CCC1`, for which the Potency entry in experiment [1] and in experiment [2] was “inactive” in each case. In addition, the activation in experiment [3] was 0.137% [at 17.1 µM, percent relative to cAMP agonist control]; in experiment [5], 3.77% [at 30.8 µM]. Besides, the activity change, negative = inhibition in experiment [4] was -16.6% [at 30.8 µM].
Consider `CCOC(=O)c1c(NC(=O)/C=C/C(=O)O)sc(C)c1-c1ccc(C(C)(C)C)cc1`, for which, in experiment [1], the Potency was 42.6 µM (active). In addition, the Potency entry in experiment [2], in experiment [3], in experiment [4] and in experiment [5] was “inactive” throughout.
`O=C1c2ccccc2S(=O)(=O)c2cc(N3CCC(C(=O)N4CCCCC4)CC3)ccc21`: the Potency result in experiment [1] and in experiment [4] was “inactive” in each case. Moreover, the figures for the Potency in experiment [2], in experiment [3] and in experiment [5] were 89.1 µM (active), 100 µM (active) and 56.2 µM (active), respectively.
Consider `Cc1ccc(S(=O)(=O)N2[C@@H](c3ccc(F)cc3)C(C(=O)O)=CC[C@H]2c2ccc(C(C)C)cc2)cc1`, for which, in experiment [1], the Potency is 75.7 µM (active). The Potency entry in experiment [2], in experiment [3], in experiment [4] and in experiment [5] was “inactive” throughout.
Turning to `CCOC(=O)c1[nH]c2ccc(OCC)cc2c1NC(=O)CN1CCN(c2ccccn2)CC1`, the Potency result in experiment [1], in experiment [2], in experiment [3], in experiment [4] and in experiment [5] was “inactive” each time.
Regarding `COc1ccc(-c2csc3ncn(-c4ccc(C)cc4)c(=O)c23)cc1OC`, the Potency entry in experiment [1], in experiment [2], in experiment [3], in experiment [4] and in experiment [5] was “inactive” in each case.
As for `CCOc1ccc(Br)cc1S(=O)(=O)Nc1ccc(S(=O)(=O)Nc2cc(C)on2)cc1`, the Potency in experiment [1] is 19 µM (active). The Potency entry in experiment [2], in experiment [3], in experiment [4] and in experiment [5] was “inactive” throughout.
As for `COCCCNC(=O)C(C#N)c1nc2ccccc2nc1N1CCN(Cc2ccccc2)CC1` (configuration not stated), in experiment [6], the outcome was inactive. The Potency in experiment [7] was greater than 20.6 µM; in experiment [1], 75.7 µM (active). Further, the Potency entry in experiment [2], in experiment [3], in experiment [4] and in experiment [5] was “inactive” in each case.
With `Cc1ccc(N(C(=O)c2ccccc2Cl)C2=NC(C)CS2)c(C)c1` (configuration not stated), the Potency entry in experiment [1] and in experiment [2] was “inactive” in each case. For the same compound, the activation in experiment [3] was 5.24% [at 17.1 µM, percent relative to cAMP agonist control]; in experiment [5] it was 26.9% [at 30.8 µM]. Besides, the activity change, negative = inhibition in experiment [4] was -24.5% [at 30.8 µM].
For the compound `C[C@H](CO)N1C[C@H](C)[C@@H](CN(C)C)Oc2c(NS(=O)(=O)c3ccccc3)cccc2C1=O`, the Potency entry in experiment [1], in experiment [2], in experiment [3], in experiment [4] and in experiment [5] was “inactive” in each case.
Turning to `O=S(=O)(Nc1ccc(C(O)(C(F)(F)F)C(F)(F)F)cc1)c1ccc(Cl)c2nonc12`, the Potency in experiment [1] is 42.6 µM (active). Further, the Potency entry in experiment [2], in experiment [3], in experiment [4] and in experiment [5] was “inactive” each time.
For `CCC1SC2=NC(C)=C(C(=O)OC)C(c3cccs3)N2C1=O` (configuration not stated), the Potency result in experiment [1] and in experiment [2] was “inactive” in each case. Moreover, the activation in experiment [3] is -2.13% [at 17.1 µM, percent relative to cAMP agonist control]; in experiment [5], 5.87% [at 30.8 µM]. For the same compound, the activity change, negative = inhibition in experiment [4] was -9.77% [at 30.8 µM].
Consider `O=C(Nc1ccc2nc3n(c(=O)c2c1)CCCCC3)c1c(F)ccc([N+](=O)[O-])c1F`, for which the Potency in experiment [1] was 15.1 µM (active). Further, the Potency result in experiment [2], in experiment [3], in experiment [4] and in experiment [5] was “inactive” throughout.
In the case of `COc1ccc(C2CC(=O)c3ccccc3O2)cc1` (configuration not stated), the Potency entry in experiment [1], in experiment [2], in experiment [3], in experiment [4] and in experiment [5] was “inactive” throughout.
As to `Cc1nnc(SCC(=O)Nc2sccc2C#N)s1`, the Potency result in experiment [1], in experiment [2], in experiment [3] and in experiment [4] was “inactive” throughout. The Potency in experiment [5] was 0.0178 µM (active).
For the compound `CC1(C(=O)NS(=O)(=O)c2cccc(Cl)c2)CCN1C(=O)C1(c2ccc(Cl)cc2)CCC1` (configuration not stated), the Potency in experiment [1] was 11.2 µM (active). Besides, the Potency result in experiment [2] is “inactive”. Besides, the activation in experiment [3] is 6.65% [at 17.1 µM, percent relative to cAMP agonist control]; in experiment [5] it was 5.49% [at 30.8 µM]. Besides, the activity change, negative = inhibition in experiment [4] is -18.6% [at 30.8 µM].
For `CCOc1ccc(C(=O)Nc2c(C(=O)Nc3ccccc3F)oc3ccccc23)cc1OCC`, the Potency result in experiment [1], in experiment [2], in experiment [3], in experiment [4] and in experiment [5] was “inactive” in each case.
Consider `CN(CCC#N)C(=O)COC(=O)c1c2c(nc3ccccc13)/C(=C\c1ccco1)CC2`, for which the Potency in experiment [1] was 9.53 µM (active). Also, the Potency entry in experiment [2], in experiment [3], in experiment [4] and in experiment [5] was “inactive” in each case.
Turning to `C=CCn1c(Cc2ccccc2)nc2c(cnn2-c2ccccc2)c1=O`, the Potency entry in experiment [1], in experiment [2], in experiment [3], in experiment [4] and in experiment [5] was “inactive” each time.
